# Assay results: PubChem BioAssay AID489042 (NMMLSC, 2010)
# Unmarked numbers belong to inactive results. Activity calls are given as the source filed them. No stated cut-off is given here; in the data, active means inhibition score above about 11; inactive means the rest.
# Experiment: yeast proliferation inhibition, dose response, BY4741, OD595, 24 h (AID 489042)
# Details: S. cerevisiae BY4741 growth, flow cytometer event count, 7 d (AID 449753), stronger effect = higher value
row,Structure (SMILES),inhibition score
1,CCn1c2ccccc2c2n[nH]c(=S)nc21,0
2,C#CCSc1nnc(-c2ccc([N+](=O)[O-])cc2)o1,0
3,CSc1nnc(-c2ccc([N+](=O)[O-])cc2)o1,0
4,CC(C)(C)Nc1ncnc2c1cnn2-c1ccccc1,0
5,COC(=O)c1cccc2nc3c(C(C)O)cccc3nc12 (centres undefined),0
6,N#CCc1nn(-c2ccccc2)c2ncnc(N)c12,0
7,Cc1cc2nc3ccc(N(C)C)cc3nc2cc1N,0
8,Cc1cc(C)cc(NC(=O)CN2CCN(c3ccccn3)CC2)c1,0
9,O=C(/C=C/c1cccs1)NC(=S)NNC(=O)Cc1cccs1,11 (active)
10,O=C(OCc1c(F)cccc1Cl)c1cnc2ccccc2n1,0
11,NC(=O)CSc1nnc(-c2ccc([N+](=O)[O-])cc2)o1,0
12,CSc1nnc2c3cc(F)ccc3n(C)c2n1,0
13,COc1ccc2c3c(cccc13)N(C)N=C2C,0
14,Cc1cc(C)c2[nH]c3nc(SCC(=O)O)nnc3c2c1,0
15,COc1ccc2c(c1)c1nnc(SC)nc1n2C,0
16,O=C(c1cccc2nc3ccccc3nc12)N1CCOCC1,0
17,Cc1ccccc1NC(=O)c1cccc2nc3ccccc3nc12,0
18,COc1ccc2nc3cccc(OC)c3nc2c1,0
19,C=CCSc1nnc(-c2ccc([N+](=O)[O-])cc2)o1,0
20,O=C(Nc1ccc2nc3ccccc3nc2c1)c1ccccc1,0
21,CC(C)(C)n1nc(-c2ccc(F)cc2)c2c(N)ncnc21,0
22,CC(C)OC(=O)c1ccc2nc3ccccc3nc2c1,0
23,O=C(Nc1ccc2nc3ccccc3nc2c1)c1ccc(Br)cc1,0
24,CCN(CC)C(=O)c1ccc2nc3ccccc3nc2c1,0
25,COc1ccc2cc(C3CC(c4ccco4)=NN3S(=O)(=O)c3ccccc3)c(Cl)nc2c1 (centres undefined),0
26,O=C(Nc1cccc(Cl)c1)Nc1ccc2nccnc2c1,0
27,CCN(CC)C(=O)c1cccc2nc3ccccc3nc12,0
28,CC(=O)Nc1ccc2nc3ccccc3nc2c1,0
29,COc1ccc2nc3ccccc3nc2c1NC(=O)c1ccccc1Cl,0
